This is part of a sample that, as a whole, favours compounds with a hit. Of some 79,000 tested, about 15% had one in any assay. Values without a mark were called inactive. Activity calls are given as the source filed them. No stated cut-off is given here; in the data, active means growth inhibition above about 70%; inactive means the rest.

The nature of experiment [1]: NCI Yeast Anticancer Drug Screen. Data for the rad50 strain (AID 155).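 Further: 0% = growth of vehicle-only cultures of the same strain.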 The settings on record: S. cerevisiae rad50 strain growth inhibition; at 50.0 µM; hits give high values. Put shortly: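 Readout: growth inhibition relative to vehicle-treated cultures. Compound exposure was carried out in a genetically defined yeast strain deficient in DNA damage repair.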
Experiment [2] in a line: NCI Yeast Anticancer Drug Screen. Data for the mec2-1 strain (AID 157). Conditions: S. cerevisiae mec2-1 strain, at 50.0 µM, hits give high values. The procedure, abridged: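 Strain: mec2-1 (DNA repair/cell cycle alteration). Compound exposure, then growth measured; inhibition expressed relative to vehicle.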
Experiment [3] is described as follows: NCI Yeast Anticancer Drug Screen. Data for the sgs1 mgt1 strain (AID 161).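 Further: 0% = growth of cultures given vehicle only.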 The settings on record: S. cerevisiae sgs1 mgt1 strain, at 50.0 µM, hits give high values. Put shortly: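 Inhibition of yeast growth, normalised to vehicle-treated controls, is reported for a strain bearing genetic alterations in DNA damage repair.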
A short description of experiment [4]: NCI Yeast Anticancer Drug Screen. Data for the cln2 rad14 strain (AID 165).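 Further: 0% = growth equal to vehicle treated cultures.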 The settings on record: S. cerevisiae cln2 rad14 strain, at 50.0 µM, hits give high values. Put shortly:
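Compounds are applied to the cln2 rad14 yeast strain, and growth is then compared with that of vehicle-treated cultures to give inhibition.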

A short description of experiment [5]: NCI Yeast Anticancer Drug Screen. Data for the bub3 strain (AID 167). Conditions: S. cerevisiae bub3 mutant strain, at 50.0 µM, hits give high values. The procedure, abridged:
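Readout: yeast growth inhibition, expressed relative to vehicle-only wells. The test organism is a mutant strain from a panel with lesions in DNA repair or checkpoint genes.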

A short description of experiment [6]: NCI Yeast Anticancer Drug Screen. Data for the mlh1 rad18 strain (AID 175). Conditions: S. cerevisiae mlh1 rad18 strain growth inhibition; at 50.0 µM; hits give high values. The procedure, abridged:
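Read-out is yeast growth inhibition, calculated against vehicle-only controls. The compound was applied to a strain engineered with DNA damage repair alterations.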

As for `CCCCNC(=O)/C=C\C(=O)O`, the growth inhibition is 5.95% in experiment [1]; -10.3% in experiment [2]; -1.65% in experiment [3]; 2.75% in experiment [4]; -8.5% in experiment [5]; 1.45% in experiment [6].

Consider `CCOC(=O)c1ccnc2ccccc12`, for which the growth inhibition in experiment [1] was -5.05%; in experiment [2], -3.75%; in experiment [3], 1.1%; in experiment [4], -4.85%; in experiment [5], 5.65%; in experiment [6] it was 3.7%.

On to `CC(C)(C)OC(=O)NC(CSCc1ccc(C(=O)c2ccccc2)cc1)C(=O)O` (stereo unspecified), for which the growth inhibition in experiment [1] was -23.9%; in experiment [2], -28.1%; in experiment [3] it was -15.3%; in experiment [4], 10.6%; in experiment [5] it was -12.8%; in experiment [6], -2.3%.

With `Cc1ccc(NC(=O)CCC(=O)C2Cc3ccccc3C2=O)cc1C` (stereo unspecified), the growth inhibition in experiment [1] is -16%; in experiment [2], -7.55%; in experiment [3] it was -5.05%; in experiment [4], 21.3%; in experiment [5], 1.65%; in experiment [6], 3.85%.

Regarding `CN(C)Cc1cc(C(=O)/C=C/c2ccc(Cl)cc2Cl)cc(CN(C)C)c1O`, the growth inhibition in experiment [1] was 6.4%; in experiment [2], -12.8%; in experiment [3], 8.55%; in experiment [4], -51.4%; in experiment [5] it was 8.85%; in experiment [6] it was 13.8%.

Consider `CC(=O)OCC(OC(C)=O)C(OC(C)=O)C(OC(C)=O)C(OC(C)=O)C(C=O)OC(C)=O` (stereo unspecified), for which the growth inhibition in experiment [1] is -31.6%; in experiment [2] it was -1.7%; in experiment [3] it was 11.7%; in experiment [4] it was -37.2%; in experiment [5] it was -1.25%; in experiment [6], -7.95%.

`[N-]=[N+]=Nc1ccc(NCCCCCC(=O)ON2C(=O)CCC2=O)c([N+](=O)[O-])c1`: the growth inhibition was 72% (active) in experiment [1]; 9.25% in experiment [2]; 77.7% (active) in experiment [3]; 19.4% in experiment [4]; 4.7% in experiment [5]; 67% in experiment [6].

As to `On1ccc(N2CCOCC2)cc1=NC1CCCCC1`, the growth inhibition is 25.9% in experiment [1]; 14.9% in experiment [2]; 14.5% in experiment [3]; 17.6% in experiment [4]; 3.7% in experiment [5]; 25.7% in experiment [6].

Take `COc1cc2c(cc1O)CCN[C@@]21CS[C@H]2c3c(OC(C)=O)c(C)c4c(c3C(COC1=O)N1C2C2NC(Cc3cc(C)c(OC)c(O)c32)[C@@H]1O)OCO4` (stereo partly specified): the growth inhibition in experiment [1] is 91.5% (active); in experiment [2], 94% (active); in experiment [3] it was 93.7% (active); in experiment [4], 91.5% (active); in experiment [5] it was 92.2% (active); in experiment [6], 91.2% (active).

Take `CSCC(=O)c1ccccc1`: the growth inhibition is 17.4% in experiment [1]; 6.55% in experiment [2]; 9.25% in experiment [3]; -6.3% in experiment [4]; 2.15% in experiment [5]; 5.3% in experiment [6].

For `CCN(CC)CCOc1cccc(Oc2ccccc2)c1`, the growth inhibition was 74% (active) in experiment [1]; 62.7% in experiment [2]; 72.8% (active) in experiment [3]; 68.2% in experiment [4]; 53% in experiment [5]; 84% (active) in experiment [6].

Take `CC(=O)N1C(=O)C(C)(C2=CC(=O)c3ccccc3C2=O)c2ccc(Br)cc21` (stereo unspecified): the growth inhibition is 76.8% (active) in experiment [1]; 77% (active) in experiment [2]; 73.7% (active) in experiment [3]; 71.8% (active) in experiment [4]; 87% (active) in experiment [5]; 67.2% in experiment [6].

Take `CCCCCCOC(=O)C(O)C(C)(Cl)c1ccccc1` (stereo unspecified): the growth inhibition was 11.3% in experiment [1]; 9.9% in experiment [2]; 4.6% in experiment [3]; 15.9% in experiment [4]; 12.6% in experiment [5]; 13.7% in experiment [6].

Turning to `Cn1c(=O)c2[nH]c(SCCN3CCOCC3)nc2n(C)c1=S`, the growth inhibition in experiment [1] is -23.4%; in experiment [2], -47.2%; in experiment [3], -25.6%; in experiment [4], 14.2%; in experiment [5], -66.2%; in experiment [6], -4.95%.

For the compound `CCCCC1(NN=C2CCCCC2)C(=O)N(c2ccccc2)N(c2ccccc2)C1=O`, the growth inhibition in experiment [1] was -11.2%; in experiment [2], -6.2%; in experiment [3], -0.4%; in experiment [4], -0.75%; in experiment [5], -7.4%; in experiment [6], -8.65%.

For `COc1ccc(C(=O)CCC(=O)O)c(C)c1`, the growth inhibition was 7.45% in experiment [1]; 13.1% in experiment [2]; -0.85% in experiment [3]; 1.55% in experiment [4]; 19.6% in experiment [5]; 5.25% in experiment [6].

With `CCC(=O)CCc1ccc(OC)cc1`, the growth inhibition in experiment [1] is 4.55%; in experiment [2], -6.75%; in experiment [3], -3.85%; in experiment [4], -20.6%; in experiment [5], -12.2%; in experiment [6], -13.8%.

On to `CCOc1ccc(C(C)(C)c2cc3c(cc2OC)OCO3)cc1`, for which the growth inhibition in experiment [1] is -16.2%; in experiment [2], -27.8%; in experiment [3], -39.9%; in experiment [4] it was -24.8%; in experiment [5], -21.9%; in experiment [6] it was -6.45%.

Regarding `O=C(O)C1=C(C(=O)Nc2ccc(NC(=O)C3=C(C(=O)O)C4C=CC3C4)cc2)C2C=CC1C2`, the growth inhibition is -0.75% in experiment [1]; -0.35% in experiment [2]; -6.3% in experiment [3]; -28.4% in experiment [4]; 0.25% in experiment [5]; 9.95% in experiment [6].

On to `O=[N+]([O-])c1ccc(S(=O)(=O)N/N=C\c2cc([N+](=O)[O-])ccc2O)cc1`, for which the growth inhibition was 11.8% in experiment [1]; -1.4% in experiment [2]; 11.2% in experiment [3]; -35.2% in experiment [4]; 1.55% in experiment [5]; 26.6% in experiment [6].

Regarding `CN1CC(=O)N(CO)/C1=N\CO`, the growth inhibition in experiment [1] was -7.15%; in experiment [2] it was -5.45%; in experiment [3], -6.85%; in experiment [4] it was -10.8%; in experiment [5] it was 5.85%; in experiment [6], 2.05%.

(Values after PubChem BioAssay (NCI).)
